The nature of test [1]: NCI Yeast Anticancer Drug Screen. Data for the rad50 strain (AID 155).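 Also: 0% = growth of vehicle-only cultures of the same strain.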 The following applies: S. cerevisiae rad50 strain growth inhibition, stronger effect = higher value. A digest of the protocol:
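A DNA repair-deficient yeast mutant serves as the test organism; compound-induced growth inhibition is calculated against vehicle-treated cells.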

Test [2] is described as follows: NCI Yeast Anticancer Drug Screen. Data for the mec2-1 strain (AID 157). The following applies: S. cerevisiae mec2-1 strain, stronger effect = higher value. The method in brief: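 Mutant yeast (mec2-1) grown with compound; growth inhibition relative to vehicle control reported.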
A short description of test [3]: NCI Yeast Anticancer Drug Screen. Data for the sgs1 mgt1 strain (AID 161).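 Also: 0% = growth of cultures given vehicle only.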 The conditions noted are these: S. cerevisiae sgs1 mgt1 strain, stronger effect = higher value. The method in brief: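 Growth of a repair-deficient yeast mutant was monitored after compound treatment and expressed as inhibition relative to vehicle-treated cultures.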
The nature of test [4]: NCI Yeast Anticancer Drug Screen. Data for the cln2 rad14 strain (AID 165).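 Also: 0% = growth equal to vehicle treated cultures.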 The conditions noted are these: S. cerevisiae cln2 rad14 strain, stronger effect = higher value. The method in brief:
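Readout is yeast growth inhibition versus vehicle-treated controls, using a strain with cln2 and rad14 alterations exposed to compound.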

Test [5] in a line: NCI Yeast Anticancer Drug Screen. Data for the bub3 strain (AID 167). The following applies: S. cerevisiae bub3 mutant strain, stronger effect = higher value. The method in brief: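 Inhibition values come from growth of compound-treated mutant yeast normalised to vehicle-treated controls.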
Test [6] can be described thus: NCI Yeast Anticancer Drug Screen. Data for the mlh1 rad18 strain (AID 175). The following applies: S. cerevisiae mlh1 rad18 strain growth inhibition, stronger effect = higher value. A digest of the protocol: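 Genetically defined yeast (DNA repair-deficient) exposed to compounds; growth inhibition determined relative to vehicle.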
Setting [7] is: at 5.0 µM (retest, dose inferred, filed as 0.5).
[8] abbreviates: at 50.0 µM (retest, dose inferred, filed as 5.0).

SMILES strings stand for the structures. About 79,000 compounds went through this panel and 15% of them were active in at least one assay; those are over-represented in the sample as a whole. A number with no mark means an inactive call. The source made the active and inactive calls. Rule as the data show it: active = growth inhibition above about 70%; inactive = the rest.

As for `CC(=O)Nc1ccc(N=C2c3ccccc3-c3ccc(NC(C)=O)cc32)cc1`, the growth inhibition is 2% in test [1] (setting [7]); 64% in test [1] (setting [8]); 98.4% (active) in test [1] (at 50.0 µM); 0% in test [2] (setting [7]); 52% in test [2] (setting [8]); 77.3% (active) in test [2] (at 50.0 µM). Also, the growth inhibition in test [3] (setting [7]) was -2%; in test [3] (setting [8]) it was 57%; in test [3] (at 50.0 µM), 98.5% (active); in test [4] (setting [7]), 3%; in test [4] (setting [8]), 28%; in test [4] (at 50.0 µM), 43.4%. The growth inhibition was -1% in test [5] (setting [7]); 53% in test [5] (setting [8]); 87.8% (active) in test [5] (at 50.0 µM); -5% in test [6] (setting [7]); 59% in test [6] (setting [8]); 98.2% (active) in test [6] (at 50.0 µM).

Regarding `C/C(=N\NC(=S)N1CCC(C)CC1)c1cccc2cccnc12`, the growth inhibition was -5% in test [1] (setting [7]); 98% (active) in test [1] (setting [8]); 62.6% in test [1] (at 50.0 µM); -9% in test [2] (setting [7]); 98% (active) in test [2] (setting [8]); -6.1% in test [2] (at 50.0 µM). Further, the growth inhibition in test [3] (setting [7]) is 0%; in test [3] (setting [8]) it was 98% (active); in test [3] (at 50.0 µM), 83.2% (active); in test [4] (setting [7]), -10%; in test [4] (setting [8]) it was 98% (active); in test [4] (at 50.0 µM), 14.2%. Moreover, the growth inhibition was 2% in test [5] (setting [7]); 98% (active) in test [5] (setting [8]); 6.05% in test [5] (at 50.0 µM); -8% in test [6] (setting [7]); 99% (active) in test [6] (setting [8]); 6.35% in test [6] (at 50.0 µM).

As for `O=c1oc2ccccc2c(O)c1/C=N/C(=S)NCc1ccccc1`, the growth inhibition is -28% in test [1] (setting [7]); -15% in test [1] (setting [8]); 83.8% (active) in test [1] (at 50.0 µM); -11% in test [2] (setting [7]); -18% in test [2] (setting [8]); 85.8% (active) in test [2] (at 50.0 µM). Moreover, the growth inhibition in test [3] (setting [7]) was -19%; in test [3] (setting [8]), -19%; in test [3] (at 50.0 µM) it was 87.3% (active); in test [4] (setting [7]) it was -19%; in test [4] (setting [8]), 10%; in test [4] (at 50.0 µM) it was 76.2% (active). The growth inhibition was -19% in test [5] (setting [7]); 2% in test [5] (setting [8]); 78.3% (active) in test [5] (at 50.0 µM); -36% in test [6] (setting [7]); -12% in test [6] (setting [8]); -42.5% in test [6] (at 50.0 µM).

Consider `FC(F)(F)c1[nH]nc(-c2cccs2)c1N=NN1CCOCC1`, for which the growth inhibition in test [1] (setting [7]) was 98% (active); in test [1] (setting [8]), 98% (active); in test [1] (at 50.0 µM), 98% (active); in test [2] (setting [7]), 100% (active); in test [2] (setting [8]) it was 99% (active); in test [2] (at 50.0 µM), 99.2% (active). The growth inhibition in test [3] (setting [7]) is 100% (active); in test [3] (setting [8]) it was 99% (active); in test [3] (at 50.0 µM), 97.2% (active); in test [4] (setting [7]), 99% (active); in test [4] (setting [8]), 99% (active); in test [4] (at 50.0 µM), 98.6% (active). Moreover, the growth inhibition in test [5] (setting [7]) was 100% (active); in test [5] (setting [8]), 99% (active); in test [5] (at 50.0 µM), 98.6% (active); in test [6] (setting [7]), 100% (active); in test [6] (setting [8]), 99% (active); in test [6] (at 50.0 µM) it was 98% (active).

`CCOc1ccc(/C=C2\NC(=S)N(/C=C3\C(=O)Oc4ccccc4C3=O)C2=O)cc1`: the growth inhibition is 77% (active) in test [1] (setting [7]); 91% (active) in test [1] (setting [8]); -16.1% in test [1] (at 50.0 µM); 6% in test [2] (setting [7]); 71% (active) in test [2] (setting [8]); -28.6% in test [2] (at 50.0 µM). The growth inhibition in test [3] (setting [7]) is -30%; in test [3] (setting [8]) it was 58%; in test [3] (at 50.0 µM), 0.45%; in test [4] (setting [7]), -14%; in test [4] (setting [8]) it was 70% (active); in test [4] (at 50.0 µM), -39.2%. Besides, the growth inhibition is -31% in test [5] (setting [7]); 76% (active) in test [5] (setting [8]); -23.9% in test [5] (at 50.0 µM); 11% in test [6] (setting [7]); 94% (active) in test [6] (setting [8]); -8.6% in test [6] (at 50.0 µM).

As for `CCCCCCCCCCCCCCCc1ncc(C)[nH]1`, the growth inhibition was 69% in test [1] (setting [7]); 69% in test [1] (setting [8]); 99.1% (active) in test [1] (at 50.0 µM); 72% (active) in test [2] (setting [7]); 99% (active) in test [2] (setting [8]); 99.4% (active) in test [2] (at 50.0 µM). For the same compound, the growth inhibition in test [3] (setting [7]) was 91% (active); in test [3] (setting [8]), 99% (active); in test [3] (at 50.0 µM) it was 99.4% (active); in test [4] (setting [7]), 28%; in test [4] (setting [8]), 98% (active); in test [4] (at 50.0 µM), 97.4% (active). Further, the growth inhibition in test [5] (setting [7]) was 75% (active); in test [5] (setting [8]) it was 99% (active); in test [5] (at 50.0 µM), 99.5% (active); in test [6] (setting [7]) it was 50%; in test [6] (setting [8]), 99% (active); in test [6] (at 50.0 µM) it was 99% (active).

On to `O=C1CCC/C1=C\c1ccccc1`, for which the growth inhibition in test [1] (setting [7]) is 7%; in test [1] (setting [8]), 15%; in test [1] (at 50.0 µM), 3.05%; in test [2] (setting [7]), 7%; in test [2] (setting [8]) it was 5%; in test [2] (at 50.0 µM) it was 7.6%. Also, the growth inhibition is 3% in test [3] (setting [7]); 6% in test [3] (setting [8]); 1.4% in test [3] (at 50.0 µM); -2% in test [4] (setting [7]); -13% in test [4] (setting [8]); 49.3% in test [4] (at 50.0 µM). For the same compound, the growth inhibition in test [5] (setting [7]) is -2%; in test [5] (setting [8]) it was 5%; in test [5] (at 50.0 µM), 6.1%; in test [6] (setting [7]), 1%; in test [6] (setting [8]) it was 4%; in test [6] (at 50.0 µM), 2.2%.

Regarding `O=c1ccc2c(COc3ccc(Cl)cc3Cl)c3ccc(O)cc3oc-2c1`, the growth inhibition was -4% in test [1] (setting [7]); 15% in test [1] (setting [8]); 78.5% (active) in test [1] (at 50.0 µM); -3% in test [2] (setting [7]); -1% in test [2] (setting [8]); 45.8% in test [2] (at 50.0 µM). The growth inhibition was -2% in test [3] (setting [7]); 12% in test [3] (setting [8]); 73.9% (active) in test [3] (at 50.0 µM); 9% in test [4] (setting [7]); 12% in test [4] (setting [8]); 26.7% in test [4] (at 50.0 µM). The growth inhibition in test [5] (setting [7]) is -4%; in test [5] (setting [8]), 1%; in test [5] (at 50.0 µM), 25.1%; in test [6] (setting [7]) it was -6%; in test [6] (setting [8]), 4%; in test [6] (at 50.0 µM), 60.1%.

Take `CCNC(=O)NNc1ncnc2c1c(-c1ccc(Cl)cc1)cn2-c1ccc(C)cc1`: the growth inhibition in test [1] (setting [7]) was -10%; in test [1] (setting [8]), 98% (active); in test [1] (at 50.0 µM), 96.7% (active); in test [2] (setting [7]), -11%; in test [2] (setting [8]), 98% (active); in test [2] (at 50.0 µM), 97.7% (active). In addition, the growth inhibition in test [3] (setting [7]) was 5%; in test [3] (setting [8]), 99% (active); in test [3] (at 50.0 µM) it was 98.3% (active); in test [4] (setting [7]), 7%; in test [4] (setting [8]) it was 97% (active); in test [4] (at 50.0 µM), 96.5% (active). In addition, the growth inhibition was 0% in test [5] (setting [7]); 97% (active) in test [5] (setting [8]); 40% in test [5] (at 50.0 µM); -17% in test [6] (setting [7]); 98% (active) in test [6] (setting [8]); 97.2% (active) in test [6] (at 50.0 µM).

`O=C(O)/C(=C/c1ccccc1)c1ccc2ccccc2c1Br`: the growth inhibition in test [1] (setting [7]) is 11%; in test [1] (setting [8]) it was 99% (active); in test [1] (at 50.0 µM), 99.6% (active); in test [2] (setting [7]), 1%; in test [2] (setting [8]), 100% (active); in test [2] (at 50.0 µM) it was 99.7% (active). Further, the growth inhibition in test [3] (setting [7]) is 7%; in test [3] (setting [8]), 100% (active); in test [3] (at 50.0 µM) it was 99.7% (active); in test [4] (setting [7]) it was -18%; in test [4] (setting [8]), 99% (active); in test [4] (at 50.0 µM), 99.2% (active). Besides, the growth inhibition in test [5] (setting [7]) is -10%; in test [5] (setting [8]) it was 99% (active); in test [5] (at 50.0 µM), 99.7% (active); in test [6] (setting [7]), 33%; in test [6] (setting [8]), 99% (active); in test [6] (at 50.0 µM), 99.7% (active).

For the origin of these results see PubChem BioAssay (NCI).
